Measurements published in PubChem BioAssay AID1159580 (chemical genetic matrix, 2015).
Values joined by “and” are separate entries in the source; they are usually repeats but may differ in a detail not shown here. Identical values can stand only once. The campaign covered roughly 5,500 compounds. About 2,000 (36%) were called active. Not shown: some 18% with an inconclusive outcome. No stated cut-off is given here; in the data, active means normalized growth mostly below about 0.91 (no sharp cut-off); inconclusive means no clear call, values can overlap the other calls; inactive means mostly above about 0.92. This is one part of the list.

Assay: chemical genetic growth profiling, strain panel (AID 1159580);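 further: tested at 20 µM; growth read once vehicle control cultures reached saturation at 30 °C; 1 = growth at the plate median or of vehicle wells; lower values mean less growth of the strain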
Settings: S. cerevisiae deletion strains, growth OD

Measured: normalized growth

CO[C@]12C[C@@H](COC(=O)c3cncc(Br)c3)CN(C)[C@@H]1Cc1cn(C)c3cccc2c13
inactive: locus YAL013W, strain DEP1, hits give low values 1.01 | locus YAL021C, strain ccr4, hits give low values 0.973 | locus YAL026C, strain drs2, hits give low values 1 | locus YAL030W, strain snc1, hits give low values 1 | locus YBL061C, strain skt5, hits give low values 0.996 | locus YBR009C, strain hhf1, hits give low values 0.991 | locus YBR021W, strain FUR4, hits give low values 0.913 | locus YBR023C, strain chs3, hits give low values 0.979 | locus YBR171W, strain sec66, hits give low values 0.983 | locus YBR229C, strain ROT2, hits give low values 1 | locus YBR231C, strain swc5, hits give low values 0.951 | locus YBR279W, strain paf1, hits give low values 0.998 | locus YCL011C, strain gbp2, hits give low values 0.983 | locus YCL016C, strain dcc1, hits give low values 0.998 | locus YCL029C, strain bik1, hits give low values 1.02 | locus YCL069W, strain vba3, hits give low values 0.998 | locus YCR088W, strain abp1, hits give low values 1 | locus YDL005C, strain med2, hits give low values 0.979 | locus YDL035C, strain GPR1, hits give low values 0.99 | locus YDL040C, strain nat1, hits give low values 0.995 | locus YDL074C, strain BRE1, hits give low values 0.978 | locus YDL101C, strain DUN1, hits give low values 1.01 | locus YDL134C, strain PPH21, hits give low values 0.995 | locus YDL185W, strain tfp1, hits give low values 1 | locus YDL192W, strain arf1, hits give low values 1.01 | locus YDR001C, strain nth1, hits give low values 0.994 | locus YDR069C, strain doa4, hits give low values 0.966 | locus YDR101C, strain arx1, hits give low values 1 | locus YDR137W, strain rgp1, hits give low values 1.12 | locus YDR150W, strain NUM1, hits give low values 0.999 | locus YDR159W, strain sac3, hits give low values 1.01 | locus YDR162C, strain NBP2, hits give low values 1 | locus YDR195W, strain ref2 0.943 | locus YDR297W, strain sur2, hits give low values 0.987 | locus YDR318W, strain mcm21, hits give low values 1 | locus YDR334W, strain swr1, hits give low values 1 | locus YDR335W, strain msn5, hits give low values 0.986 | locus YDR388W, hits give low values 1 | locus YDR392W, strain spt3, hits give low values 0.93 | locus YDR502C, strain sam2, hits give low values 1 | locus YEL003W, strain gim4, hits give low values 0.988 | locus YEL037C, strain rad23, hits give low values 0.995 | locus YEL061C, strain CIN8 (second series), hits give low values 0.987 | locus YEL061C, strain CIN8, hits give low values 0.997 | locus YER015W, strain faa2, hits give low values 0.996 | locus YER016W, strain bim1, hits give low values 1 | locus YER110C, hits give low values 1.01 | locus YER111C, strain swi4, hits give low values 1.01 | locus YER155C, strain BEM2 (second series), hits give low values 0.912 | locus YER155C, strain BEM2, hits give low values 0.998 | locus YER167W, strain BCK2, hits give low values 1 | locus YFR010W, strain ubp6, hits give low values 0.99 | locus YGL078C, strain dbp3, hits give low values 1 | locus YGL086W, strain mad1, hits give low values 1 | locus YGL167C, strain pmr1, hits give low values 0.996 | locus YGL173C, strain kem1, hits give low values 0.989 | locus YGL227W, strain vid30, hits give low values 0.994 | locus YGL240W, strain doc1, hits give low values 0.95 | locus YGL248W, strain PDE1, hits give low values 1.01 | locus YGL253W, strain hxk2, hits give low values 0.998 | locus YGR078C, strain PAC10, hits give low values 0.974 | locus YGR135W, strain pre9, hits give low values 0.993 | locus YGR229C, strain SMI1, hits give low values 1 | locus YGR252W, strain gcn5, hits give low values 0.869 | locus YHR013C, strain ard1, hits give low values 1.02 | locus YHR027C, strain rpn1, hits give low values 0.988 | locus YHR030C, strain SLT2, hits give low values 1.01 and 0.979 | locus YHR079C, strain IRE1 (second series), hits give low values 1.01 | locus YHR079C, strain IRE1, hits give low values 0.957 | locus YHR094C, strain hxt1, hits give low values 1 | locus YHR129C, strain ARP1, hits give low values 1.02 | locus YHR142W, strain chs7, hits give low values 1.01 | locus YHR200W, strain rpn10, hits give low values 1 | locus YIL066C, strain RNR3, hits give low values 1 | locus YIL073C, strain SPO22, hits give low values 1 | locus YIL125W, strain kgd1, hits give low values 1.01 | locus YIR030C, strain dcg1, hits give low values 1.01 | locus YJL092W, strain hpr5, hits give low values 1 | locus YJL095W, strain BCK1 (second series), hits give low values 1 | locus YJL095W, strain BCK1, hits give low values 0.996 and 0.967 | locus YJL115W, strain asf1, hits give low values 0.991 | locus YJL129C, strain trk1, hits give low values 0.982 | locus YJL134W, strain LCB3, hits give low values 1 | locus YJL154C, strain vps35, hits give low values 0.981 | locus YJL164C, strain tpk1, hits give low values 0.997 | locus YJL166W, strain qcr8, hits give low values 0.972 | locus YJL168C, strain set2, hits give low values 1 | locus YJL187C, strain SWE1 (second series), hits give low values 1.01 | locus YJL187C, strain SWE1, hits give low values 0.996 | locus YJR043C, strain POL32, hits give low values 1.01 | locus YJR066W, strain TOR1, hits give low values 0.897
